Measured values taken from PubChem BioAssay (Tox21).
Records with an inconclusive call do not appear. Activity calls are given as the source filed them. Unless noted, calls come from the whole dose curve; as a rule, active = well fitted curve in the direction sought with a large enough effect in the repeat runs; inconclusive = weak or mixed curves; inactive = no such curve, though single readings can be large; an effect the other way counts as inactive or inconclusive.

Columns and labels:
[1] = molecular target: Nuclear receptor subfamily 1 group I member 3 (Homo sapiens) (UniProt Q14994); assay: qHTS assay to identify small molecule agonists of the constitutive androstane receptor (CAR) signaling pathway (AID 1224839); note: nearly all actives have a fitted effect of over 15% in size
Nuclear receptor subfamily 1 group I member 3 (Homo sapiens), sequence (Q14994 whole entry, looked up): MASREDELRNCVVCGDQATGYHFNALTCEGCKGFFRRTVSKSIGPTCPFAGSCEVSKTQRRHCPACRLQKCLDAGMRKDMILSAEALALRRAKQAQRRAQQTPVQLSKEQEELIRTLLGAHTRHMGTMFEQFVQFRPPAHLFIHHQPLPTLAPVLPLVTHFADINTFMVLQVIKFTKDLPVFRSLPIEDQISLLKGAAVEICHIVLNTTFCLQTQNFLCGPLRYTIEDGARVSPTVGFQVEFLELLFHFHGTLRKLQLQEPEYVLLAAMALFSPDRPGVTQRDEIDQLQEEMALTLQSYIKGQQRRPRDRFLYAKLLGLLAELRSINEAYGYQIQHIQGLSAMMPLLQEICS
Method in brief: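 A 15-concentration quantitative screen uses HepG2 cells co-transfected stably with human CAR and CYP2B6-2.2kb reporter. Treatment lasts 24 h with 0.75 uM PK11195 final present; ONE-Glo luminescence is the signal.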

[2] = qHTS assay to identify small molecule antagonists of the estrogen related receptor signaling pathway with the pleiotropic PPARgamma coactivator (PGC) from Tox21 10K library - cell viability counter screen (AID 1224840; active = well fitted cell-killing curve with a large enough effect in the repeat runs, not every such curve was filed as active; note: nearly all actives have a fitted effect of over 40% in size)
Method in brief: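 Fluorescence read-out of CellTiter-Fluor viability reagent, added after cells had been exposed to compound in DMSO for 17.5 h at 37 C; 30 min development at 37 C/5% CO2. Cells: PGC/ERR line, 2,000/well.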

[3] = molecular target: Thyrotropin receptor (Homo sapiens) (UniProt P16473); assay: qHTS assay to identify small molecule agonists of the thyroid stimulating hormone receptor (TSHR) signaling pathway (AID 1224843; calls by dose curve; note: nearly all actives have a fitted effect of over 45% in size)
Thyrotropin receptor (Homo sapiens), sequence (P16473 whole entry, looked up): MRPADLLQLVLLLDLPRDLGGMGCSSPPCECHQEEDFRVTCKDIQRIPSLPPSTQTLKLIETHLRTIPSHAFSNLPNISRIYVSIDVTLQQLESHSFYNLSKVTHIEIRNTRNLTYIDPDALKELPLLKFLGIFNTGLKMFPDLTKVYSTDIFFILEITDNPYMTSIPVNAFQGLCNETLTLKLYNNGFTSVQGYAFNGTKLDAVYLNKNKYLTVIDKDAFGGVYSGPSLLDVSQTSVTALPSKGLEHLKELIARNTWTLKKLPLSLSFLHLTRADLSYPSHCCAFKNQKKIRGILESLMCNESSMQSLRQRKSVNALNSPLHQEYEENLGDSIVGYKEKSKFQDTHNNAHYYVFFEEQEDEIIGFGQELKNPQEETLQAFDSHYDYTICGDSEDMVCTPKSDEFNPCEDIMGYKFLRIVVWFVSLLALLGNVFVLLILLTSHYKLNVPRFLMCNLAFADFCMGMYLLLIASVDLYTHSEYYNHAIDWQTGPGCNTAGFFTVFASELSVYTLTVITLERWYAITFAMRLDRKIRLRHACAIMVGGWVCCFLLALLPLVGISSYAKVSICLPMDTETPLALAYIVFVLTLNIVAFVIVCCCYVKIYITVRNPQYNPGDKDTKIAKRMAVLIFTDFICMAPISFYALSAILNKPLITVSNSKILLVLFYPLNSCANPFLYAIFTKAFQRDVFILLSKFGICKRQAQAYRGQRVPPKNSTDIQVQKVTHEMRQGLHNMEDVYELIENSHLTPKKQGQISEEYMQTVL
Method in brief: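 HEK293/TSHR, 800 cells/well; cpd 30 min RT; add cAMP-d2 + anti-cAMP-cryptate, 1 h RT; fluorescence read on plate reader. 15-pt titration, n=3.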

[4] = qHTS assay to identify small molecule agonists of the hypoxia (HIF-1) signaling pathway - cell viability counter screen (AID 1224844; calls by dose curve; note: nearly all actives have a fitted effect of over 50% in size)
Method in brief: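 CellTiter-Glo luminescence read-out, 30 min RT, taken in the same wells as the beta-lactamase HRE reporter assay; HRE-bla ME-180 cells, 0.5% dialyzed FBS, 17 hr compound treatment at 37C, 5% CO2.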

[5] = qHTS assay to identify small molecule agonists of H2AX (AID 1224845; active = well fitted activation curve with a large enough effect in the signal ratio in the repeat runs, not every such curve was filed as active; the % refers to the signal ratio)
Method in brief: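 Wild-type CHO-K1 cells, plated overnight, exposed 3hr at 37C to 15 concentrations (0.76% DMSO final). Lysed, then HTRF anti-pH2AX (S139) cryptate and anti-H2AX-d2 antibodies, 24 hr room temperature; 665/620 nm emission read.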

[6] = qHTS assay to identify small molecule agonists of the hypoxia (HIF-1) signaling pathway (AID 1224846; active = well fitted activation curve with a large enough effect in the signal ratio in the repeat runs, not every such curve was filed as active; the % refers to the signal ratio)
Method in brief: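 Beta-lactamase FRET read-out (CCF4-AM substrate) from ME-180 cells carrying an HRE-driven bla reporter, after 17 hrs compound exposure at 37C/5% CO2. Cells were seeded at 2,000 per well in 0.5% dialyzed FBS medium and preincubated 5 hrs.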

[7] = qHTS assay to identify small molecule agonists of H2AX - cell viability counter screen (AID 1224847; calls by dose curve; note: top concentration of the series differs between compounds; nearly all actives have a fitted effect of over 30% in size)
Method in brief: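 We seed wild-type CHO-K1 cells overnight, treat them for 3 hr at 37C with compounds in 15-concentration series, and quantify remaining viability by CellTiter-Glo luminescence.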

[8] = qHTS RealTime-Glo MT Cell Viability Assay in HepG2 cells - 24 hour (AID 1224867); note: nearly all actives have a fitted effect of over 50% in size
Method in brief: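 Cells + NanoLuc/prosubstrate dispensed (600 cells/well) → 5 h at 37 C/5% CO2 → compounds in DMSO transferred → 40 h incubation at 37 C, luminescence read at 0, 8, 16, 24, 32, 40 h.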

[9] = qHTS RealTime-Glo MT Cell Viability Assay in HEK293 cells - 32 hour (AID 1224868); note: top concentration of the series differs between compounds; nearly all actives have a fitted effect of over 50% in size
Method in brief: (§1)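 Tox21 10K qHTS, HEK293, 600 cells/well, RealTime-Glo reagent co-dispensed with cells; 5 h preincubation, compound by pintool, 37 C, luminescence at 0–40 h.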

[10] = A CellTox Green Cytotoxicity Assay to monitor cytotoxicity in HEK293 cells - 0 hour (AID 1224869); note: nearly all actives have a fitted effect of over 50% in size
Method in brief: (§2)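 Read-out: fluorescence of a cell-impermeant cyanine dye staining DNA of dead cells, proportional to cytotoxicity. HEK293, 600 cells/well with reagent, compound (23 nL DMSO) added after 5 h; reads at 0, 8, 16, 24, 32, 40 h.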

[11] = qHTS RealTime-Glo MT Cell Viability Assay in HepG2 cells - 40 hour (AID 1224870); note: nearly all actives have a fitted effect of over 50% in size
Method in brief: (§3)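 HepG2 cells (600/well) mixed with RealTime-Glo MT reagent, settled 5 h at 37 C/5% CO2 before compound addition. Nonlytic NanoLuc luminescence from viable-cell prosubstrate reduction read repeatedly during 40 h treatment at 37 C.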

[12] = A CellTox Green Cytotoxicity Assay to monitor cytotoxicity in HEK293 cells - 40 hour (AID 1224871); note: nearly all actives have a fitted effect of over 45% in size
Method in brief: as §2

[13] = qHTS RealTime-Glo MT Cell Viability Assay in HEK293 cells - 16 hour (AID 1224872)
Method in brief: as §1

[14] = qHTS RealTime-Glo MT Cell Viability Assay in HepG2 cells - 8 hour (AID 1224873); note: nearly all actives have a fitted effect of over 55% in size
Method in brief: as §3

[15] = qHTS RealTime-Glo MT Cell Viability Assay in HEK293 cells - 40 hour (AID 1224874); conditions: RealTime-Glo luminescence; max response: active compounds read low; note: nearly all actives have a fitted effect of over 50% in size
Method in brief: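 Luminescence readout at each listed time point; HEK293, 600 cells/well, RealTime-Glo MT reagent added with cells; compounds pinned (23 nL in DMSO) after 5 h at 37 C; continuous culture at 37 C.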

[16] = A CellTox Green Cytotoxicity Assay to monitor cytotoxicity in HEK293 cells - 24 hour (AID 1224875); note: nearly all actives have a fitted effect of over 45% in size
Method in brief: as §2

[17] = qHTS assay to identify small molecule antagonists of the estrogen related receptor signaling pathway with the pleiotropic PPARgamma coactivator (PGC) from Tox21 10K library (AID 1224841; call rule not given here)
Method in brief: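 Luminescence read-out (One-Glo luciferase reagent, 30 min at room temperature) from PGC/ERR cells exposed to DMSO-dissolved test compounds for 18 h at 37 C; cells, 2,000 per well, had been preincubated 6 h before compound transfer.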

[18] = qHTS assay to identify small molecule agonists of the estrogen related receptor signaling pathway with the pleiotropic PPARgamma coactivator (PGC) from Tox21 10K library (AID 1224842); note: nearly all actives have a fitted effect of over 15% in size
Method in brief: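 PGC/ERR reporter cell line, 2,000 cells per well, incubated 6 h at 37 C before 23 nL compound in DMSO was added. After 18 h at 37 C, One-Glo luminescence read following 30 min at room temperature.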

[19] = qHTS assay to identify small molecule antagonists of the estrogen related receptor (ERR) signaling pathway from Tox21 library (AID 1224848); note: nearly all actives have a fitted effect of over 50% in size
Method in brief: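 Compounds dissolved in DMSO are pin-transferred onto ERR reporter cells (2,000 per well) that have settled for 6 h at 37 C. Plates then incubate 18 h at 37 C before ONE-Glo luciferase reagent and a luminescence read 30 min later.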

[20] = qHTS assay to identify small molecule agonists of the estrogen related receptor (ERR) signaling pathway from Tox21 library (AID 1224849; calls by dose curve; note: nearly all actives have a fitted effect of over 15% in size); conditions: ERR reporter cell line, ONE-Glo luciferase, 18 h; at 92.4 µM (top of the series) unless noted
Method in brief: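 Luminescence readout (ONE-Glo, 30 min RT) after 18 h compound exposure at 37 C of NTP-supplied ERR reporter cells; cells were plated 6 h before compound addition by pin tool.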
% is set by controls: 0 for no effect and ±100 for the full control effect.

C[C@@H](O)C(=O)O
inactive: Potency [1] | outcome [2] | outcome [3] | outcome [4] | outcome [5] | outcome [6] | outcome [7] | outcome [8] | Potency [9] | Potency [10] | outcome [11] | Potency [12] | Potency [13] | outcome [14] | max response [15] 3.5% | Potency [16]

CCCCOCCOC(=O)COc1ccc(Cl)cc1Cl
inactive: Potency [1] | outcome [2] | outcome [3] | outcome [4] | outcome [5] | outcome [6] | outcome [7] | outcome [8] | Potency [9] | Potency [10] | outcome [11] | Potency [12] | Potency [13] | outcome [14] | max response [15] 1.37% | Potency [16]

Cn1nnc2c(C(N)=O)ncn2c1=O
inactive: Potency [1] | outcome [2] | outcome [17] | outcome [18] | outcome [4] | outcome [6] | outcome [7] | Potency [19] | activity change, positive = activation [20] -0.988% [at 42.5 µM] | outcome [8] | Potency [9] | outcome [11] | Potency [12] | Potency [13] | outcome [14] | max response [15] 3.79% | Potency [16]

CC(C)Nc1ccccc1
inactive: Potency [1] | outcome [2] | outcome [3] | outcome [4] | outcome [5] | outcome [6] | outcome [7] | outcome [8] | Potency [9] | Potency [10] | outcome [11] | Potency [12] | Potency [13] | outcome [14] | max response [15] 3.46% | Potency [16]

O=C(O)[C@H](O)c1ccccc1
inactive: Potency [1] | outcome [2] | outcome [3] | outcome [4] | outcome [5] | outcome [6] | outcome [7] | outcome [8] | Potency [9] | Potency [10] | outcome [11] | Potency [12] | Potency [13] | outcome [14] | max response [15] 0.819% | Potency [16]

CC(=O)OCC(=O)Nc1cc(C#N)cc(NC(=O)COC(C)=O)c1Cl
inactive: Potency [1] | outcome [2] | outcome [3] | outcome [4] | outcome [5] | outcome [6] | outcome [7] | outcome [8] | Potency [9] | Potency [10] | outcome [11] | Potency [12] | Potency [13] | outcome [14] | max response [15] 0.686% | Potency [16]

CCC(C(=O)OCCN1CCOC(c2ccccc2)C1C)c1ccccc1 (centres undefined)
inactive: Potency [1] | outcome [2] | outcome [18] | outcome [4] | outcome [6] | activity change, positive = activation [20] -23.3% [at 42.5 µM] | outcome [11] | Potency [12] | outcome [14] | Potency [16]

COc1nc(N)nc2nc[nH]c12
inactive: Potency [1] | outcome [2] | outcome [18] | outcome [3] | outcome [4] | outcome [5] | outcome [7] | Potency [19] | activity change, positive = activation [20] 0.367% | outcome [8] | Potency [9] | Potency [10] | outcome [11] | Potency [12] | outcome [14] | max response [15] -26% | Potency [16]
